{
  "source": "PubChem BioAssay (Tox21)",
  "note": "Inconclusive results are not listed. A number with no mark means an inactive call. Active and inactive are the calls of the source. The call rests on the fitted dose curve; in most records, active means well fitted activation curve with a large enough effect in the signal ratio in the repeat runs (not every such curve was filed as active); inconclusive means weak or mixed curves; inactive means flat fitted curve, though single readings scatter; the % refers to the signal ratio.",
  "data": [
    {"experiment": "qHTS assay to identify small molecule agonists of the hypoxia (HIF-1) signaling pathway (AID 1224846); further: on the % scale 0 is the no-effect control and ±100 the full control effect", "settings": "HRE-bla ME-180 cells, beta-lactamase ratio, 17 h; series mostly up to 76.8 µM", "source_text": "U.S. Tox21 Program National Center for Advancing Translational Sciences [NCATS] NIH Chemical Genomics Center [NCGC] U.S. Environmental Protection Agency [EPA] National Institutes of Environmental Health Sciences [NIEHS] National Toxicology Program [NTP] U.S. Food and Drug Administration [FDA] Tox21 Assay Overview: Hypoxia-inducible factor-1 (HIF-1) is the major hypoxia-regulated transcription factor that controls cellular responses to low oxygen concentration. HIF-1 is composed of two subunits: hypoxia responsive HIF-1-alpha and constitutively expressed HIF-1-beta, which is also known as aryl hydrocarbon receptor nuclear translocator. During hypoxic conditions, HIF-1-alpha heterodimerizes with HIF-1-beta and translocates into the nucleus where the HIF-1 complex binds to the hypoxia-response element (HRE) and activates expression of target genes such as VEGF (vascular endothelial growth factor). The HIF-1 pathway is essential to normal growth and development, and is involved in the pathophysiology of cancer, inflammation, and ischemia. Using a beta-lactamase reporter-gene under control of the hypoxia response element, a cell-based assay [CellSensor(TM) HRE-bla ME-180 from Life Technologies, Carlsbad, CA] was used to measure hypoxia-induced signaling. Tox21 10K library compounds were measured for their ability to induce the reporter gene activity.\nTox21 Assay Protocol Summary: HRE-bla ME-180 cells were dispensed at 2,000 cells per well in 6 uL of assay medium containing 0.5% dialyzed FBS into black wall/clear-bottom 1536-well plates using a Multidrop Combi (Thermo Scientific, Waltham, MA) dispenser. After the assay plates were incubated at 37C and 5% CO2 for 5 hrs, 23 nL of compounds dissolved in DMSO, positive controls or DMSO only was transferred to each well of the assay plate using a Pintool station (Kalypsys, San Diego, CA). The assay plates were incubated at 37C and 5% CO2 for 17 hrs. One uL of LiveBLAzerTM B/G FRET substrate (CCF4-AM) (Life Technologies) was added to each well using a Flying Reagent Dispenser (Aurora Discovery, San Diego, CA).", "values": [
      {"compound": "CCC(C)(CCC(C)C)C(=O)O", "note": "(stereo not given)", "outcome": "inactive"},
      {"compound": "NNc1nnc(NN)c2ccccc12", "outcome": "inactive"},
      {"compound": "O=C(OCC(COC(=O)c1cccnc1)(COC(=O)c1cccnc1)COC(=O)c1cccnc1)c1cccnc1", "outcome": "inactive"},
      {"compound": "CC(C)N(c1ccccc1)C(C)C", "outcome": "inactive"},
      {"compound": "CCC(C)NC(N)=O", "note": "(stereo not given)", "outcome": "inactive"},
      {"compound": "Cc1ccc2c(c1)OCC(=O)CO2", "outcome": "inactive"},
      {"compound": "CCOCCOC(=O)/C=C/c1ccc(OC)cc1", "outcome": "inactive"},
      {"compound": "CCCCCCCC/C=C\\CCCCCCCC(=O)OCCCC", "activation": "-1.44% [at 15.8 µM]"},
      {"compound": "CC(C(=O)O)c1ccc2c(c1)CC(=O)c1ccccc1S2", "note": "(stereo not given)", "outcome": "inactive"},
      {"compound": "Cc1[nH]cnc1-c1ccc(Cl)cc1", "outcome": "inactive"},
      {"compound": "COC(=O)c1ccccc1C(=O)c1ccc(OCCN2CCCCC2)cc1", "outcome": "inactive"},
      {"compound": "Cc1cccc(OCC(O)CNC(C)(C)C)c1C", "note": "(stereo not given)", "outcome": "inactive"},
      {"compound": "OCCCCC(O)CO", "note": "(stereo not given)", "outcome": "inactive"},
      {"compound": "Cc1ccccc1C(=O)Nc1ccc(C(=O)N2CCCC(N(C)C)c3ccccc32)cc1", "note": "(stereo not given)", "outcome": "inactive"},
      {"compound": "CC(=O)c1ccc2c(c1)Cc1ccccc1-2", "outcome": "inactive"},
      {"compound": "On1nnc2ccccc21", "outcome": "inactive"},
      {"compound": "CCCCOC(=O)c1ccccc1", "outcome": "inactive"},
      {"compound": "CC(CC=O)CCCC(C)(C)O", "note": "(stereo not given)", "outcome": "inactive"},
      {"compound": "O=C(O)Cc1cn(-c2ccccc2)nc1-c1ccc(Cl)cc1", "outcome": "inactive"},
      {"compound": "CCCCCCCCC1CCC(=O)O1", "note": "(stereo not given)", "outcome": "inactive"},
      {"compound": "CC(C)(C)NC(N)=O", "outcome": "inactive"},
      {"compound": "Oc1cn2c(n1)Nc1ccc(Cl)c(Cl)c1C2", "activation": "-0.566% [at 15.8 µM]"},
      {"compound": "C[Si](C)=O", "activation": "-1.19% [at 7.01 µM]"},
      {"compound": "CC1=CCC(C(C)C)=CC1", "outcome": "inactive"},
      {"compound": "CCNC(=O)C1CC(C)CCC1C(C)C", "note": "(stereo not given)", "outcome": "inactive"},
      {"compound": "CCCC(=O)C(C)=O", "outcome": "inactive"},
      {"compound": "CCCCCCOC(=O)CC", "outcome": "inactive"},
      {"compound": "OC[C@H](Cc1cccc(O)c1)[C@H](CO)Cc1cccc(O)c1", "outcome": "inactive"},
      {"compound": "Cc1cccc(C)c1OCC(C)N", "note": "(stereo not given)", "outcome": "inactive"},
      {"compound": "CC(C)CCCC(C)(C)O", "outcome": "inactive"},
      {"compound": "CC(=O)OC(C)OC(=O)C(C)c1ccc(-c2ccccc2)c(F)c1", "note": "(stereo not given)", "outcome": "inactive"},
      {"compound": "COc1cc2c(cc1OC)[C@@H]1CC(=O)[C@@H](CC(C)C)CN1CC2", "outcome": "inactive"},
      {"compound": "C[C@@H](Oc1ccc(CNC(=O)c2cccnc2Oc2ccc3c(c2)OCO3)c(F)c1)C(=O)O", "outcome": "inactive"},
      {"compound": "O=S(O)(O)=S", "activation": "-1% [at 7.01 µM]"},
      {"compound": "COP(=O)(OC)OC(c1ccc(Cl)cc1)P(=O)(OC)OC", "note": "(stereo not given)", "outcome": "inactive"},
      {"compound": "COCCOCCOCCOCCOCCO", "outcome": "inactive"},
      {"compound": "Cc1ccc(S(=O)(=O)O)c(C)c1", "outcome": "inactive"},
      {"compound": "N[C@@H](CCC(=O)Nc1ccc([N+](=O)[O-])cc1)C(=O)O", "outcome": "inactive"},
      {"compound": "O=C1O[C@@H]2[C@@H](O)[C@H](O)O[C@@H]2[C@H]1O", "outcome": "inactive"},
      {"compound": "CCCC/C=C\\CCCCCCCCCC=O", "outcome": "inactive"}
    ]}
  ]
}
